# KKLEB cytotox: cytotoxicity in KKLEB CF airway cells, primary screen, cytotoxicity control for CF NF-kB inhibitor project, cell-based, uHTS, fluorescence assay plates | activity change (cytotoxicity), % at 5 µM | AID 602141, 2011 | actives 0.36% (n = 360,000) | KKLEB CF airway cells viability, ATPlite luminescence, overnight; stronger effect = lower value; cells stimulated with P. aeruginosa culture filtrate;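 active = corrected activity change at or below -50% at 5 µM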
# Peg3 prom inh: Peg3 promoter-driven luciferase inhibitors, primary screen, cell-based, HeLa, luciferase luminescence | HeLa PEG-Prom luciferase reporter, overnight | inhibition, % at 20 µM | actives 1.7% (n = 360,000) | AID 588405, 2011;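 active = inhibition of at least 50% at 20 µM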
# LMP1 NFkB inh: EBV LMP1-driven NF-kappaB luciferase reporter inhibitors, primary screen, cell-based, luminescence, single point; LMP1-induced NF-kappaB luciferase reporter cells; inhibition, % at 12.5 µM; actives 0.69% (n = 350,000); in the data active = inhibition above about 41%;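 also: 0% = neutral control wells and 100% = reference inhibitor control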
# HIF-2a inh: HIF-2a reporter inhibitors, primary screen, luminescence, 786-0 RCC cells; 786-0 RCC cells HIF-2a reporter, luciferase luminescence, overnight; inhibition, % at 18.8 µM; actives 0.72% (n = 360,000); AID 624352, 2012;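 active = inhibition of the luminescence signal of 40% or more relative to plate controls, in a single-dose primary screen at 18.75 µM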
# MITF TRPM1 inh: inhibitors of MITF-dependent TRPM1 promoter reporter, primary screen, cell-based, SK-MEL-5, single point, luciferase; SK-MEL-5 TRPM1 promoter luciferase, 24 h; inhibition, % at 12.5 µM; actives 0.83% (n = 330,000); AID 488899, 2010;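 active = mean inhibition across replicates of 60% or more, whatever share of single replicates reaches that level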
# CF NFkB inh: inhibitors of PAF-induced NF-kB signaling, primary screen, cell-based, GFP fluorescence, uHTS; actives 0.86% (n = 360,000); AID 588850, 2011; inhibition, % at 5 µM; KKLEB NF-kB-GFP reporter, GFP fluorescence overnight;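 active = at least 50% inhibition at 5 µM, scaled per plate between neutral and stimulator controls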;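 also: PAF is a Pseudomonas aeruginosa culture filtrate used as stimulus; plate controls were PAF-stimulated DMSO wells for no effect and unstimulated DMSO wells for full effect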
# Mdm2-MdmX confirm: retested Mdm2-MdmX interaction blockers, confirmation, cell-based, luminescence, single concentration, set 2; actives 99% (n = 740); shares compounds with HIF-2a inh; inhibition, % at 8 µM; SaOS-2 split-luciferase Mdm2/MdmX complementation; AID 504601, 2011;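 active = mean inhibition of the luminescence signal across two replicates at or above 26 percent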
# Target sequence (O15151 whole entry, looked up): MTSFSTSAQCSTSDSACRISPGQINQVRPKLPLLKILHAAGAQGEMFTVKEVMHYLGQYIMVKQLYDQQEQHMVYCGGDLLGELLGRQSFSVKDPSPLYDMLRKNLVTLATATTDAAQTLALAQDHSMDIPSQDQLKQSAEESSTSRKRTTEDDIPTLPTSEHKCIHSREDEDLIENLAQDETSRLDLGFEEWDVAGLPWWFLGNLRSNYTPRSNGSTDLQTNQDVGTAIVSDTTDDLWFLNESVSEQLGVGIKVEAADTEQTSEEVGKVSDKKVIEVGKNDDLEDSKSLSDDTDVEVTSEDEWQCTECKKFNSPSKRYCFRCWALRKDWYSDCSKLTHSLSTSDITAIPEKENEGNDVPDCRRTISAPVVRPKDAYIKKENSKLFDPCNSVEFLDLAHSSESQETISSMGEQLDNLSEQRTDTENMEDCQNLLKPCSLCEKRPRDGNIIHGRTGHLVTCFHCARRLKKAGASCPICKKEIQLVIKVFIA
# Target sequence (Q00987 whole entry, looked up): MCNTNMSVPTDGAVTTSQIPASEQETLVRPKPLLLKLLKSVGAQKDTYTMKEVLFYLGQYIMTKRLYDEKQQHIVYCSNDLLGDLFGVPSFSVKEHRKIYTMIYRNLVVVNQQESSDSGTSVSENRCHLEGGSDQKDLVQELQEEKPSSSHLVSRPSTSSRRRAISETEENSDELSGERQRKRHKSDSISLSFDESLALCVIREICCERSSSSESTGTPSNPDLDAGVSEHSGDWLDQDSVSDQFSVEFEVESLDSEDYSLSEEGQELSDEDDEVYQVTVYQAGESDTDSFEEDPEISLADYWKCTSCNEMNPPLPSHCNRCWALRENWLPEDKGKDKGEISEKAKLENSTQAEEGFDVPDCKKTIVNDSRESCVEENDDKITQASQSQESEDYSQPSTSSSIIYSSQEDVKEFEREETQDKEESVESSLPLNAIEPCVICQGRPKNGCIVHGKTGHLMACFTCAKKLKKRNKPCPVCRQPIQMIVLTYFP
# HIF-2a inh conf: HIF-2a reporter inhibitor retest, confirmation, luminescence, 786-0 RCC cells; shares compounds with HIF-2a inh; HIF-2a luciferase reporter luminescence, overnight; inhibition, % at 18.8 µM; actives 56% (n = 1,800);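 active = mean inhibition across four replicates of at least 40 percent at the single tested concentration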
# HIF-1a cs: HIF-1a luciferase reporter signal reduction – MiaPaCa-2 cells, single concentration, counter-screen for HIF-2a inhibitor project, confirmation. MiaPaCa-2 HIF-1a luciferase reporter, desferoxamine, overnight. inhibition, % at 18.8 µM. shares compounds with HIF-2a inh. actives 72% (n = 1,800). AID 651589, 2012;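 active = mean inhibition of the reporter signal across four replicates at the single tested dose of 50% or more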
# * marks the source's active call; other numbers are inactive results; · = not tested or not shown. Shown are actives, neighbours in structure and some others; about 3% of the full set was active somewhere.
SMILES,KKLEB cytotox,Peg3 prom inh,LMP1 NFkB inh,HIF-2a inh,MITF TRPM1 inh,CF NFkB inh,HIF-2a inh conf,HIF-1a cs,others
O=C1c2ccccc2C(=O)N1CCN1CCCCC1,-7,4,0,12,-1,10,·,·,
CNC[C@H](CC1CCCCC1)NC[C@H](CO)NCCc1cccc(C(F)(F)F)c1,-19,101*,-13,2,57,31,·,·,Mdm2-MdmX confirm=103*
CC(=O)Nc1ccc(S(=O)(=O)CC(=O)CS(=O)(=O)c2ccc(NC(C)=O)cc2)cc1,-4,4,0,16,·,23,·,·,
CCCCC[C@H](C)N1C[C@H](COCc2ccccc2)Oc2cc(N3CC[C@@H](N(C)C)C3)ccc2S1(=O)=O,·,·,·,3,·,·,·,·,
COC(=O)c1cc(=O)n(CCc2ccccc2)c(=Nc2ccc(F)cc2)s1,-14,15,9,10,·,-1,·,·,
CN(C)CCCN(C(=O)c1ccc2c(c1)OCCO2)c1nc2ccc(Cl)cc2s1,-10,-11,-9,-196,1,16,·,·,
NNC(=O)c1cccc(COc2ccc3c(c2)CCC3)c1,2,-42,63*,68*,45,1,53*,-115,
Cc1ccc(C2C(C#N)=C(N)N(c3ncn[nH]3)C3=C2C(=O)CC(C)(C)C3)cc1 (configuration not stated),-4,9,0,44*,2,8,3,0,
CCCCNC(=O)C1c2ccccc2OCC(=O)N1Cc1ccccn1 (configuration not stated),·,·,·,13,·,·,·,·,
CCOC(=O)CC(S(=O)(=O)c1ccccc1)S(=O)(=O)c1ccccc1,-90*,100*,-4,76*,·,87*,11,1,
O=C(Nc1nc(OCC(F)(F)F)cnc1/C=C\c1ccccc1)c1ccccc1,2,9,·,-11,·,-3,·,·,
NC(=O)c1ccc(-c2ccc(N3C(c4ccsc4)=Cc4ccc(F)cc4C3CC(=O)c3ccco3)cc2)cc1 (configuration not stated),·,·,·,9,·,·,·,·,
CCOC(=O)C1=CCN(S(=O)(=O)c2ccc(C)cc2)C1c1ccc(Cl)c(Cl)c1 (configuration not stated),-5,33,·,11,·,0,·,·,
Cc1sc2nc(C3CC3)nc(SCC(=O)N3c4ccccc4CC3C)c2c1C (configuration not stated),-11,16,7,-6,9,3,·,·,Mdm2-MdmX confirm=101*
CC1(C(=O)NS(=O)(=O)C2CC2)CCCN(C(=O)Cc2ccc(F)cc2)C1 (configuration not stated),4,13,·,12,·,9,·,·,
C#CC(=O)CC1(CN(Cc2ccccc2)C(=O)OC(C)(C)C)CCCCC1,-104*,60*,-5,44*,5,84*,2,19,
Cc1cccc([C@@H]2[C@@H]3C(=O)N(Cc4ccccc4)C(=O)[C@@H]3[C@]3(Cc4ccc(Cl)cc4)C(=O)N(c4ccc(Br)cc4)C(=O)N23)c1,-12,7,4,6,-6,5,·,·,Mdm2-MdmX confirm=102*
CCOC(=O)c1ccc(N=c2sc(C(=O)OC)cc(=O)n2Cc2ccco2)cc1,-18,100*,-16,82*,18,23,65*,106*,
CCOC(=O)c1nnc(-c2cccs2)nc1Oc1ccc(Cl)cc1,0,27,5,42*,5,-6,24,17,
COC(=O)C1=C(C)NC2=C(C(=O)c3ccccc32)C1c1cccc(OC)c1 (configuration not stated),15,12,10,23,8,-9,·,·,
COc1ccccc1-c1cc(C(F)(F)F)nc(S(=O)(=O)CCCC(=O)N2CCCCC2C)n1 (configuration not stated),-75*,110*,0,91*,91*,92*,91*,107*,
CN(C)/C=C/c1c([N+](=O)[O-])c2ccc(O)cc2n1-c1ccccc1,-3,52*,9,28,-12,84*,·,·,Mdm2-MdmX confirm=90*
COc1ccccc1-c1nnc(Sc2nc([N+](=O)[O-])nn2C)o1,-35,66*,57*,0,57,48,·,·,Mdm2-MdmX confirm=97*
c1ccc(-c2nnc3oc(-c4cccs4)nn23)cc1,9,43,0,5,·,6,·,·,
CC(C)NC(=O)c1c(O)c2ccccc2[nH]c1=O,4,-30,-8,-101,-10,0,·,·,Mdm2-MdmX confirm=92*
SMILES,KKLEB cytotox,Peg3 prom inh,LMP1 NFkB inh,HIF-2a inh,MITF TRPM1 inh,CF NFkB inh,HIF-2a inh conf,HIF-1a cs,others
Cc1ccc(-n2c(O)c(C=Nc3ccccc3-c3n[nH]c(=S)[nH]c3=O)c3ccccc3c2=O)c(C)c1,-14,17,15,43*,-1,2,15,85*,
CCOC(=O)/C(=C/c1c(C)n(C)c2ccc([N+](=O)[O-])cc12)C(C)=O,-9,49,9,72*,-9,2,70*,59*,
CCOc1ccc(S(=O)(=O)N2CCC(C(=O)N3CCN(c4ccccc4)CC3)CC2)cc1,1,21,-14,2,13,1,·,·,
O=C(Nc1ccccc1C(=O)NCc1ccco1)Nc1cccc2ccccc12,2,-2,-7,54*,2,5,6,33,
CN(C)c1ccc(-n2cccc2/C=C/[N+](=O)[O-])cc1,-9,94*,-2,91*,66*,-36,89*,106*,
C[C@@H]1CCCCO[C@@H](CN(C)Cc2ccc(Cl)c(Cl)c2)[C@@H](C)CN([C@H](C)CO)C(=O)c2cc(NC(=O)CCC(F)(F)F)ccc2O1,-23,50,4,-67,·,8,·,·,
COc1cc(C(=O)Nc2ccc3nc(N4CCN(C)CC4)cc(C)c3c2)cc(OC)c1OC,-7,-36,-22,8,·,-5,·,·,
C(=N\Nc1nc2ccccc2s1)/c1ccccn1,·,·,·,·,·,·,·,·,Mdm2-MdmX confirm=95*
O=C1CCSC2=C1SCc1sccc12,·,·,·,-5,·,·,·,·,
